Laboratory results taken from PubChem BioAssay (NCATS).
Inconclusive results are not listed. A call without a number means that no potency is given here. The source made the active and inactive calls. The call rests on the fitted dose curve; in most records, active means well fitted curve in the direction sought with a large enough effect; inconclusive means small, poorly fitted or top-dose-only effect, or another doubt; inactive means no such curve, though single readings can be large; an effect the other way counts as inactive or inconclusive.

Legend:
[1] = biological target: Phospholipid hydroperoxide glutathione peroxidase GPX4 (Homo sapiens) (UniProt P36969); assay: Primary qHTS Assay for Inhibitors of Recombinant Selenoprotein Glutathione Peroxidase 4 (GPX4) (AID 1845192); further: nearly all actives have a fitted effect of over 65% in size; further: potency means the concentration at half of the fitted maximal effect
Phospholipid hydroperoxide glutathione peroxidase GPX4 (Homo sapiens), sequence (P36969 whole entry, looked up): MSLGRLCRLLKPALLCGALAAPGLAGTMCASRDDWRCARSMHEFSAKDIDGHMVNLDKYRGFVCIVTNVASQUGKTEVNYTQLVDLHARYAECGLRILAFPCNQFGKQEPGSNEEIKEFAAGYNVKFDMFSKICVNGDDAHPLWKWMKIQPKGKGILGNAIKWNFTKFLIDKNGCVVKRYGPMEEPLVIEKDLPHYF
Method in brief: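 NADPH consumption, followed by fluorescence at 340/450 nm between 0 and 15 min, reports GPX4 activity via coupled glutathione reductase (100 nM). Enzyme 200 nM was pre-exposed to compound 30 min; 0.5 mM cumene hydroperoxide and 1 mM GSH served as substrates.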

[2] = Quantitative High-Throughput drug screen in 47 multiple myeloma cell lines against the NCATS MIPE library collection: FR4_PLB cell viability assay (AID 1918924; further: nearly all actives have a fitted effect of over 35% in size; further: potency means the concentration at half of the fitted maximal effect)
Method in brief: (§1)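 Primary qHTS used for cherry-picking: cells at 500/well, library compounds for 48 h (37C, 5% CO2), luminescent ATP assay.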

[3] = Quantitative High-Throughput drug screen in 47 multiple myeloma cell lines against the NCATS MIPE library collection: Delta47_JCRB cell viability assay (AID 1918925; further: nearly all actives have a fitted effect of over 45% in size; further: potency means the concentration at half of the fitted maximal effect)
Method in brief: (§2)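 Relative luminescence from CellTiter-Glo served as the viability signal, referenced to DMSO-treated (100%) and cell-free medium (0%) controls. Treatment lasted 48 hours at 37C with 500 cells per well.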

[4] = Quantitative High-Throughput drug screen in 47 multiple myeloma cell lines against the NCATS MIPE library collection: EJM_DSMZ cell viability assay (AID 1918926; further: nearly all actives have a fitted effect of over 30% in size; further: potency means the concentration at half of the fitted maximal effect)
Method in brief: as §2

[5] = Quantitative High-Throughput drug screen in 47 multiple myeloma cell lines against the NCATS MIPE library collection: AMO1_DSMZ cell viability assay (AID 1918927; further: nearly all actives have a fitted effect of over 30% in size; further: potency means the concentration at half of the fitted maximal effect)
Method in brief: as §2

[6] = Quantitative High-Throughput drug screen in 47 multiple myeloma cell lines against the NCATS MIPE library collection: ARP1_JJKsccF8 cell viability assay (AID 1918928; further: nearly all actives have a fitted effect of over 40% in size; further: potency means the concentration at half of the fitted maximal effect)
Method in brief: (§3)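 Myeloma cells at 500 per well in 1536-well format treated with MIPE 4.0 library by pin transfer for 48 h at 37C, 5% CO2. Viability from ATP luminescence (CellTiter-Glo), normalized to DMSO (100%) and media-only (0%) wells.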

[7] = Quantitative High-Throughput drug screen in 47 multiple myeloma cell lines against the NCATS MIPE library collection: ARD_JJKsccE7 cell viability assay (AID 1918929; further: potency means the concentration at half of the fitted maximal effect)
Method in brief: as §2

[8] = Quantitative High-Throughput drug screen in 47 multiple myeloma cell lines against the NCATS MIPE library collection: KMM1_JCRB cell viability assay (AID 1918960); further: nearly all actives have a fitted effect of over 30% in size; further: potency means the concentration at half of the fitted maximal effect
Method in brief: as §3

[9] = Quantitative High-Throughput drug screen in 47 multiple myeloma cell lines against the NCATS MIPE library collection: JIM3_ECACC cell viability assay (AID 1918963; further: nearly all actives have a fitted effect of over 35% in size; further: potency means the concentration at half of the fitted maximal effect)
Method in brief: as §1

[10] = Quantitative High-Throughput drug screen in 47 multiple myeloma cell lines against the NCATS MIPE library collection: INA6_PLB cell viability assay (AID 1918965; further: nearly all actives have a fitted effect of over 55% in size; further: potency means the concentration at half of the fitted maximal effect)
Method in brief: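 We plated 500 myeloma cells per well, pinned in MIPE 4.0 compounds, and incubated for 48 hours at 37C. ATP was then quantified with CellTiter-Glo, with DMSO and media-only wells defining 100% and 0%.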

[11] = Quantitative High-Throughput drug screen in 47 multiple myeloma cell lines against the NCATS MIPE library collection: JJN3_DSMZ cell viability assay (AID 1918966; further: nearly all actives have a fitted effect of over 50% in size; further: potency means the concentration at half of the fitted maximal effect)
Method in brief: as §2

[12] = Quantitative High-Throughput drug screen in 47 multiple myeloma cell lines against the NCATS MIPE library collection: Karpas620_DSMZ cell viability assay (AID 1918959); further: nearly all actives have a fitted effect of over 30% in size; further: potency means the concentration at half of the fitted maximal effect
Method in brief: as §1

[13] = Quantitative High-Throughput drug screen in 47 multiple myeloma cell lines against the NCATS MIPE library collection: KHM11_PLB cell viability assay (AID 1918962); further: nearly all actives have a fitted effect of over 35% in size; further: potency means the concentration at half of the fitted maximal effect
Method in brief: as §1

[14] = biological target: Luciferin 4-monooxygenase (Photinus pyralis) (UniProt P08659); assay: Primary firefly luciferase (FLuc) qHTS assay for identification of artifact compounds. (AID 1845220); further: nearly all actives have a fitted effect of over 60% in size; further: potency means the concentration at half of the fitted maximal effect
Method in brief: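 Compounds sat 15 min at room temperature with 10 uM luciferin and 10 uM ATP (pH 7.6 Tris acetate). Firefly luciferase (10 nM final) was then added, and luminescence was read 5 min later. Data normalized to no-enzyme and DMSO controls were Hill-fitted.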

[15] = Primary redox qHTS assay for identification of artifact compounds. (AID 1845223)
Method in brief: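 Amplex Red (25 uM) and HRP (250 mU/mL) in HBSS, with compounds for 15 min, then 250 uM DTT for 30 min, room temperature, dark. Fluorescence 525/598 nm read; normalized to DMSO and 10 uM DA3003; Hill fit.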

[16] = Quantitative High-Throughput drug screen in 47 multiple myeloma cell lines against the NCATS MIPE library collection: JIM1_ECACC cell viability assay (AID 1918964; further: potency means the concentration at half of the fitted maximal effect)
Method in brief: as §2

[17] = test system: Nanoluciferase (engineered Oplophorus gracilirostris luciferase); assay: Primary Nanoluciferase (NLuc) qHTS assay for identification of artifact compounds. (AID 1845222); further: series mostly up to about 54 µM
Method in brief: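 Luminescence from secreted NLuc (filtered, 1:55-diluted S16 cell medium) read 5 min after Nano-Glo substrate; compounds preincubated 15 min, RT. Hill fits of inhibition normalized to DMSO and no-enzyme.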

SMILES | Potency [1] | Potency [2] | Potency [3] | Potency [4] | Potency [5] | Potency [6] | Potency [7] | Potency [8] | Potency [9] | Potency [10] | Potency [11] | Potency [12] | Potency [13] | Potency [14] | outcome [15] | Potency [16] | outcome [17] | outcome [1]
Nc1ccc(S(N)(=O)=O)cc1 | inactive | inactive | inactive | inactive | inactive | inactive | inactive | inactive | inactive | inactive | inactive |  |  |  |  |  |  | 
COC(=O)C1=C(C)NC(C)=C(C(=O)OCCCN2CCC(c3ccccc3)(c3ccccc3)CC2)C1c1cccc([N+](=O)[O-])c1 (configuration not stated) |  | inactive |  | inactive | inactive |  | inactive |  | inactive |  |  | inactive | inactive |  |  |  |  | 
O=C(O)c1cc(=O)c2c(OCC(O)COc3cccc4oc(C(=O)O)cc(=O)c34)cccc2o1 | inactive |  |  | inactive | inactive | inactive | inactive | inactive | inactive |  |  |  |  |  |  |  |  | 
O=C(O)c1cccc(-c2noc(-c3ccccc3F)n2)c1 | inactive | inactive | inactive | inactive | inactive |  | 14.8 µM (active) | inactive | inactive | 23.5 µM (active) |  | inactive |  | 0.0067 µM (active) | inactive | inactive |  | 
Nc1cccc2c1CN(C1CCC(=O)NC1=O)C2=O (configuration not stated) | inactive | inactive | inactive | inactive |  | inactive |  | inactive | inactive |  | 1.71 µM (active) | inactive |  |  |  |  |  | 
CCCCCCCCCCCCCCCCCCCCCCO | inactive | inactive |  | inactive | inactive | inactive | inactive | inactive | inactive | inactive | inactive | inactive |  |  |  |  |  | 
C=CCc1cc(OC)c(O)c(C(=O)NCCO)c1 |  | inactive | inactive | inactive | inactive |  |  | inactive | inactive | inactive |  | inactive | inactive |  |  |  |  | 
CC(C)C[C@H](NC(=O)[C@H](Cc1ccccc1)NC(=O)c1cnccn1)B(O)O | inactive | 0.0093 µM (active) |  | 0.0166 µM (active) |  | 0.0083 µM (active) |  |  | 0.0235 µM (active) |  | 0.0166 µM (active) |  | 0.0083 µM (active) | inactive | inactive |  | inactive | 
CC1(C)CCC(C)(C)c2cc(NC(=O)c3ccc(C(=O)O)cc3)ccc21 | 10 µM (active) | inactive | 16.6 µM (active) |  |  | inactive | 13.2 µM (active) |  |  | 18.7 µM (active) |  |  |  |  |  | inactive |  | 
O=C(NCCO[N+](=O)[O-])c1cccnc1 | inactive | inactive |  | inactive |  | inactive | inactive | inactive | inactive |  | inactive | inactive |  |  |  | inactive |  | 
Nc1cc(C(Cl)=C(Cl)Cl)c(S(N)(=O)=O)cc1S(N)(=O)=O | inactive | inactive | inactive | inactive | inactive | inactive | inactive | inactive | inactive | inactive |  |  | inactive |  |  | inactive |  | 
CN(C)c1ccc2nc3ccc(=[N+](C)C)cc-3sc2c1 | inactive | 1.87 µM (active) | 6.62 µM (active) | 0.469 µM (active) | 8.33 µM (active) | 1.66 µM (active) | 13.2 µM (active) | 2.35 µM (active) | 2.35 µM (active) | 1.48 µM (active) | 0.662 µM (active) |  | 4.18 µM (active) |  |  | 9.35 µM (active) |  | 
C[C@H](Cn1cnc2c(N)ncnc21)OCP(=O)(O)O |  | inactive | inactive | inactive |  | inactive | inactive | inactive | inactive |  |  | inactive |  |  |  | inactive |  | 
Cc1c(C(=O)NN2CCCCC2)nn(-c2ccc(Cl)cc2Cl)c1-c1ccc(Cl)cc1 | inactive |  |  | inactive | 16.6 µM (active) |  | 16.6 µM (active) | 23.5 µM (active) | 23.5 µM (active) |  | 20.9 µM (active) | 20.9 µM (active) |  |  |  | 11.8 µM (active) |  | 
C[C@]12CCC(=O)C=C1CC[C@@H]1[C@H]2[C@@H](O)C[C@@]2(C)[C@H]1CC[C@]2(O)C(=O)CO |  | inactive |  | inactive | inactive |  | 0.0118 µM (active) |  | inactive |  |  |  |  |  |  | inactive |  | 
CCCCCCCCOc1ccccc1C(=O)Nc1ccc(C(=O)OCC[N+](C)(CC)CC)cc1 |  |  | 18.7 µM (active) |  | inactive | 20.9 µM (active) | inactive |  |  | 18.7 µM (active) |  |  |  |  |  |  |  | 
CC(C)(S)[C@@H](N)C(=O)O |  | inactive |  | inactive | inactive | inactive | inactive |  | inactive |  | inactive |  |  |  |  | inactive |  | inactive [at 4.52 µM]
